# Measurements published in PubChem BioAssay (NCATS).
# “And” between values parts separate entries of the source, which are not always exact repeats. Identical values can stand only once. Inconclusive results are not listed. The source made the active and inactive calls. Unless noted, the call rests on the fitted dose curve; in most records, active means well fitted curve in the direction sought with a large enough effect; inconclusive means small, poorly fitted or top-dose-only effect, or another doubt; inactive means no such curve, though single readings can be large; an effect the other way counts as inactive or inconclusive.
# How the values were obtained:
# [1] = Cell Viability - LYMP1-002 - Assay at 24 hr (AID 993); further: on the % scale 0 is the no-effect control and ±100 the full control effect
# Method in brief: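 Cells plated 2500/well, 5 hr 37 C; compounds added, 24 hr 37 C; CellTiter-Glo added, 30 min RT; luminescence read. Tetraoctylammonium bromide positive control. Hill-equation AC50.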
# [2] = Cell Viability - LYMP1-002 - Assay at 40 hr (AID 994);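 further: 0% = DMSO only and full inhibition = 92 µM tetraoctylammonium bromide; nearly all actives have a fitted effect of over 60% in size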
# Method in brief: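 Luminescent ATP signal served as the viability readout, with decreases taken as toxicity. Cells were treated with compounds across a concentration range for 40 hours at 37 C, and AC50 values came from standard Hill modeling.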
# [3] = qHTS assay for small molecule antagonists of peroxisome proliferator-activated receptor delta signaling (AID 588535; active means well fitted inhibition curve with a large enough effect in the signal ratio, with a control signal flat, not every such curve was filed as active; the % refers to the signal ratio;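 on max response: cells co-treated with a PPAR-delta agonist as stimulator during compound exposure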); settings: HEK293T PPARd-UAS-bla, beta-lactamase FRET ratio, 18 h; 460 nm channel
# Method in brief: (§1)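 Reporter: UAS-bla under PPAR-delta response element, HEK293T host. Medium: 2% charcoal/dextran FBS. Dosing: titration, 18 hrs, 37 C. Detection: CCF4, 2 hrs RT, 405 ex/460 and 530 em.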
# [4] = target: Peroxisome proliferator-activated receptor delta (Homo sapiens) (UniProt Q03181); assay: as above
# Method in brief: as §1
# [5] = target: Vitamin D3 receptor (Homo sapiens) (UniProt P11473); assay: qHTS assay for small molecule antagonists of vitamin D receptor signaling (AID 588541; calls by dose curve;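 further: receptor activated by calcitriol during compound treatment; series mostly up to about 77 µM; on the % scale 0 is the no-effect control and ±100 the full control effect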)
# Method in brief: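 VDR-UAS-bla HEK293T cells (2000/well, 2% charcoal-stripped FBS) were treated with titrated compounds plus 1-alpha,25-dihydroxyvitamin D3 (50 nM or 3 nM final) for 16 h at 37 C. CCF4 beta-lactamase fluorescence was read; Hill fits gave IC50.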
# [6] = target: Vitamin D3 receptor (Homo sapiens) (UniProt P11473); assay: qHTS assay for small molecule agonists of vitamin D receptor signaling (AID 588543; calls by dose curve;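 further: 0% = DMSO basal and 100% = reference agonist control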)
# Method in brief: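 β-lactamase reporter, VDR-UAS-bla HEK293T, agonist mode. Cells plated 5 h at 37 °C, compound titration 16 h at 37 °C, CCF4 dye 2 h RT, ratio 460/530 nm. Hill fit → EC50, efficacy vs 50 nM 1α,25-(OH)2D3.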
# [7] = target: Thyroid hormone receptor beta (Homo sapiens) (UniProt P10828); assay: qHTS assay for small molecule agonists of thyroid hormone receptor beta signaling (AID 588545; calls by dose curve)
# Method in brief: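 Agonist activity was read as beta-lactamase CCF4 fluorescence (405 ex, 460/530 em), scaled between DMSO (0%) and 10 nM T3 (100%), then Hill-fitted for EC50 and efficacy. HEK 293 TR-UAS-bla cells in 2% charcoal/dextran FBS medium were exposed 18 h at 37 C.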
# [8] = qHTS assay for small molecule antagonists of retinoid X receptor alpha signaling (AID 588546; active means well fitted inhibition curve with a large enough effect in the signal ratio, with a control signal flat, not every such curve was filed as active; the % refers to the signal ratio;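 further: cells stimulated with 9-cis-retinoic acid as agonist; on the % scale 0 is the no-effect control and ±100 the full control effect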); settings: HEK293T RXRa-UAS-bla, beta-lactamase ratio, antagonist mode; measured here: W530 green channel, cytotoxicity proxy
# Method in brief: (§2)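 Beta-lactamase reporter inhibition, read as CCF4 fluorescence ratio (ex 405, em 460/530 nm) after 2 h at RT. HEK293T UAS-bla cells, 2500/well, were stimulated with 9-cis-RA at 500 or 100 nM final alongside test compound for 18 h at 37 C.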
# [9] = target: Retinoic acid receptor RXR-alpha (Homo sapiens) (UniProt P19793); assay: as above; settings: HEK293T RXRa-UAS-bla, beta-lactamase ratio, antagonist mode
# Method in brief: as §2
# [10] = target: Thyroid hormone receptor beta (Homo sapiens) (UniProt P10828); assay: qHTS assay for small molecule antagonists of thyroid hormone receptor beta signaling (AID 588547; active means well fitted inhibition curve with a large enough effect in the signal ratio, with a control signal flat, not every such curve was filed as active; the % refers to the signal ratio;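 further: cells stimulated with 0.4 nM T3 agonist during compound exposure; series mostly up to about 77 µM; on the % scale 0 is the no-effect control and ±100 the full control effect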); settings: TR-UAS-bla HEK293, beta-lactamase ratio, antagonist mode, 18 h
# Method in brief: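 TR-UAS-bla GripTite HEK293 cells in 2% charcoal/dextran FBS medium were preincubated 4 h at 37 C, given compound (0.59 nM to 92 uM) plus 0.4 nM T3 (final) for 18 h, then CCF4 for 2 h at RT; Hill fit gave IC50.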
# [11] = target: Voltage-gated inwardly rectifying potassium channel KCNH2 (Homo sapiens) (UniProt Q12809); assay: qHTS Assay for Small Molecule Inhibitors of the Human hERG Channel Activity (AID 588834);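 further: top concentration of the series differs between compounds; on the % scale 0 is the no-effect control and ±100 the full control effect; lower thallium flux fluorescence means stronger hERG block; nearly all actives have a fitted effect of over 50% in size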
# Method in brief: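 Concentration-response qHTS measuring drop in thallium-sensitive dye signal. U2OS cells carrying BacMam hERG; compound exposure ~10 min, then stimulation buffer and 2 min read at 1 sec intervals.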
# [12] = qHTS assay for small molecule agonists of the antioxidant response element (ARE) signaling pathway (AID 651741; active means well fitted activation curve with a large enough effect in the signal ratio; the % refers to the signal ratio; further: potency means the concentration at half of the fitted maximal effect)
# Method in brief: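 Compounds in DMSO are pinned onto HepG2 ARE-bla cells (2,000/well) that were preincubated 5 h; plates stay 16 h at 37 C, then beta-lactamase activity is detected with LiveBLAzer B/G substrate by fluorescence.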
# [13] = qHTS assay for small molecule activators of the p53 signaling pathway (AID 651743; active means well fitted activation curve with a large enough effect in the signal ratio, not every such curve was filed as active; the % refers to the signal ratio; further: series mostly up to about 92 µM; % of control where 0% means no effect); settings: HCT-116 p53RE-bla, beta-lactamase FRET ratio, 16 h; stronger effect = higher value
# Method in brief: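 Cell-based beta-lactamase reporter (p53 response elements, HCT-116 background). After a 5-hour preincubation, cells received compound for 16 hours at 37 C; substrate development ran 2 hours at room temperature.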
# [14] = qHTS assay for small molecule activators of the nuclear factor-kappa B (NF-kB) signaling pathway (AID 651749; active means well fitted activation curve with a large enough effect in the signal ratio; the % refers to the signal ratio; further: series mostly up to about 77 µM; % of control where 0% means no effect); settings: NF-kB-bla ME-180 cells, beta-lactamase FRET ratio, 16 h; stronger effect = higher value
# Method in brief: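 Screening used 2,000 ME-180 reporter cells per well exposed to pinned compound (23 nL) or DMSO; after 16 hr at 37C, beta-lactamase expression under NF-kB control was assessed through FRET.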
# [15] = qHTS assay for environmental chemicals that activate the Aryl hydrocarbon Receptor (AhR) signaling pathway (AID 651777); settings: 1A2-DRE human hepatoma cells, luciferase, 24 h; stronger effect = higher value; further: % of control where 0% means no effect; nearly all actives have a fitted effect of over 15% in size
# Method in brief: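 1A2-DRE human hepatoma reporter line; 1,200 cells/well; cmpd or DMSO 24 h, 37 C/5% CO2; One-Glo 30 min RT; luciferase lum.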
# [16] = target: Peroxisome proliferator-activated receptor alpha (Homo sapiens) (UniProt Q07869); assay: qHTS assay for small molecule agonists of the peroxisome proliferator-activated receptor alpha (PPARalpha) signaling pathway (AID 651778); settings: PathHunter PPARalpha complementation, chemiluminescence, 6 h; stronger effect = higher value; further: % of control where 0% means no effect
# Method in brief: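 Cells plated at 2,000/well and held overnight at 37 C, 5% CO2, then compound added by pin tool for 6 hr; after PathHunter detection reagent and 60 min at room temperature, chemiluminescence from enzyme complementation was read.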
# [17] = target: Nuclear receptor ROR-gamma (Homo sapiens) (UniProt P51449); assay: qHTS assay for small molecule antagonists of the retinoid-related orphan receptor gamma (ROR-gamma) signaling pathway (AID 651802);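 further: luciferase reporter luminescence driven by ROR response element; series mostly up to about 92 µM; on the % scale 0 is the no-effect control and ±100 the full control effect; nearly all actives have a fitted effect of over 60% in size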
# Method in brief: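 CHO, TET-inducible ROR + RORE-LUC reporter, 1536-well qHTS. Compound pinned, doxycycline added, 16hr 37C/5% CO2. ONE-Glo, 30 min RT, luminescence; signal drop scored as antagonism.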
# [18] = qHTS assay for small molecule agonists of the antioxidant response element (ARE) signaling pathway measured by Nrf2-dependant transcriptional activity (AID 720636; active means well fitted curve in the direction sought with a large enough effect in the repeat runs; an effect the other way counts as inactive or inconclusive;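 further: HepG2 cells with an ARE-driven luciferase reporter; % of control where 0% means no effect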)
# Method in brief: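 Cells: ARE-luc HepG2 with Nrf2-responsive luciferase. Medium contained 1% dialyzed FBS. Compound exposure lasted 16 hr at 37 C and 5% CO2, followed by ONE-Glo luciferase detection.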
# [19] = qHTS assay for small molecule antagonists of the retinoid-related orphan receptor gamma (ROR-gamma) signaling pathway - cell viability counter screen (AID 720652; active means well fitted curve in the direction sought with a large enough effect in the repeat runs; an effect the other way counts as inactive or inconclusive)
# Method in brief: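 Luminescence from CellTiter-Glo after 30 min at room temperature reported cellular ATP as the cytotoxicity measure. Cells were the CHO reporter line with doxycycline-induced ROR-gamma expression, exposed to compound for 16 hr at 37 C.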
# [20] = qHTS assay for small molecule agonists of the antioxidant response element (ARE) signaling pathway measured by Nrf2-dependant transcriptional activity - cell viability counter screen (AID 720653; active means well fitted curve in the direction sought with a large enough effect in the repeat runs; an effect the other way counts as inactive or inconclusive; further: on the % scale 0 is the no-effect control and ±100 the full control effect); settings: ARE-bla HepG2 viability, CellTiter-Glo ATP luminescence, 16 h; stronger effect = lower value
# Method in brief: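 ARE-bla HepG2 cells (2,000/well) rested 5 hrs at 37C/5% CO2, then exposed to compounds in DMSO for 16 hrs. Viability was read in the same wells as intracellular ATP by luminescence, 30 min at room temperature after reagent addition.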
# [21] = qHTS assay for cell viability of HEK293 cells (AID 743288); settings: ATP luminescence (CellTiter-Glo), 18 h, stronger effect = lower value; further: on the % scale 0 is the no-effect control and ±100 the full control effect; nearly all actives have a fitted effect of over 50% in size
# Method in brief: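 Environmental chemicals tested in qHTS format against parental HEK293 cells; 18 h treatment, 37 C; read-out ATP luminescence (CellTiter-Glo), 30 min RT development.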
# [22] = qHTS assay for cell viability of the p53RE-bla HCT-116 cell line (AID 743292); further: on the % scale 0 is the no-effect control and ±100 the full control effect; nearly all actives have a fitted effect of over 55% in size
# Method in brief: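 HCT-116 p53RE-bla cells seeded 4,000/well; 5 h at 37 C; compound (DMSO) added; 16 h at 37 C; CellTiter-Glo added, 30 min RT; luminescence read.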
# [23] = Primary qHTS for inhibitors of nuclear receptor binding SET domain protein 2 (NSD2) in an RCH-ACV wild type WT cells (2C) (AID 1645877); further: potency means the concentration at half of the fitted maximal effect; nearly all actives have a fitted effect of over 70% in size
# [24] = target: Glutathione peroxidase 1 (Homo sapiens) (UniProt P07203); assay: Primary qHTS Assay for Inhibitors of Recombinant Selenoprotein Glutathione Peroxidase 1 (GPX1) (AID 1845191); further: on the % scale 0 is the no-effect control and ±100 the full control effect; nearly all actives have a fitted effect of over 65% in size
# Method in brief: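 Recombinant GPX1 (10 nM final) was preincubated with compound for 30 min at room temperature, then reacted with 1 mM GSH, 0.5 mM CHP, 0.5 mM NADPH and 100 nM glutathione reductase; NADPH fluorescence (340/450 nm) was read at 0 and 15 min.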
# [25] = qHTS drug screen for cell cycle checkpoint inhibitors in PARPi-resistant BRCA-mutant ovarian cancer cell lines. (AID 1963452; calls by dose curve); settings: PEO1/OlaR viability, CellTiter-Glo luminescence, 96 h, stronger effect = lower value
# Method in brief: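 PEO1, PEO4 and PEO1/OlaR ovarian cancer cells, 600 per well, exposed 96 h at 37C to a dilution series. Viability read by CellTiter-Glo luminescence, normalized to DMSO and empty wells; activity summarized as Z-AUC.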
# Chain of Vitamin D3 receptor (Homo sapiens) (P11473 whole entry, looked up): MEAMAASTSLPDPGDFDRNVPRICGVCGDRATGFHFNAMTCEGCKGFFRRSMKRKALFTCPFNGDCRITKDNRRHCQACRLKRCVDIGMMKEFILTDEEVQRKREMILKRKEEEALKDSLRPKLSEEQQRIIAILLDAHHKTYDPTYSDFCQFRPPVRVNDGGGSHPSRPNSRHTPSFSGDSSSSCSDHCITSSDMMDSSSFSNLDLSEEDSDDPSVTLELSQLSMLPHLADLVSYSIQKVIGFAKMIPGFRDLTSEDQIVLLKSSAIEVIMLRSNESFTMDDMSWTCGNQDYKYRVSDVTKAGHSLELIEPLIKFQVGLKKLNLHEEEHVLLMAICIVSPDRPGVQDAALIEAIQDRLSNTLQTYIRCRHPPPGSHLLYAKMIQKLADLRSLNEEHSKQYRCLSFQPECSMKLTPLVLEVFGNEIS
# Chain of Thyroid hormone receptor beta (Homo sapiens) (P10828 whole entry, looked up): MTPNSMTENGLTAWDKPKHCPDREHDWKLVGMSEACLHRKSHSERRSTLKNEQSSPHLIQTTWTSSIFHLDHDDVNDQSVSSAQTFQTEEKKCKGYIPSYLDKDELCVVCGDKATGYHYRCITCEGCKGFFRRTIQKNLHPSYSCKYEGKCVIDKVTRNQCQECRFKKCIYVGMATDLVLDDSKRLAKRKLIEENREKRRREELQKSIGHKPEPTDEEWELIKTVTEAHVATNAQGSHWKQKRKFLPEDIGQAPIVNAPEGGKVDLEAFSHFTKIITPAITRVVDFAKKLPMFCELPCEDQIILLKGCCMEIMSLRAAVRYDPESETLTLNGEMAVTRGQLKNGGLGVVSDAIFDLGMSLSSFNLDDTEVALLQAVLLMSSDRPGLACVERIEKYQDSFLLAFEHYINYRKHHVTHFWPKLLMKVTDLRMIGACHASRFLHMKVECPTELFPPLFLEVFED
# Chain of Retinoic acid receptor RXR-alpha (Homo sapiens) (P19793 whole entry, looked up): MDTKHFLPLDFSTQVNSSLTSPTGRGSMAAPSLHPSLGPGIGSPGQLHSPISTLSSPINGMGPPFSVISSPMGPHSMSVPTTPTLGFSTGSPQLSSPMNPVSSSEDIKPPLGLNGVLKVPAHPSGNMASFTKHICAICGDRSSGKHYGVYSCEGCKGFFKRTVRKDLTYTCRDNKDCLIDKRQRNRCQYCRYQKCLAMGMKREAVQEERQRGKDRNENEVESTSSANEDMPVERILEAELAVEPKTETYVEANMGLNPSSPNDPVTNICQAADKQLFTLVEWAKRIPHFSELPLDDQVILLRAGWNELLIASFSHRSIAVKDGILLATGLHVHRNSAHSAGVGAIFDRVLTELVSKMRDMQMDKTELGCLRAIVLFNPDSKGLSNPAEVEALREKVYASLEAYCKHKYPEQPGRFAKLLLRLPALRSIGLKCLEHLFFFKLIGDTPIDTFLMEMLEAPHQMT
# Chain of Peroxisome proliferator-activated receptor alpha (Homo sapiens) (Q07869 whole entry, looked up): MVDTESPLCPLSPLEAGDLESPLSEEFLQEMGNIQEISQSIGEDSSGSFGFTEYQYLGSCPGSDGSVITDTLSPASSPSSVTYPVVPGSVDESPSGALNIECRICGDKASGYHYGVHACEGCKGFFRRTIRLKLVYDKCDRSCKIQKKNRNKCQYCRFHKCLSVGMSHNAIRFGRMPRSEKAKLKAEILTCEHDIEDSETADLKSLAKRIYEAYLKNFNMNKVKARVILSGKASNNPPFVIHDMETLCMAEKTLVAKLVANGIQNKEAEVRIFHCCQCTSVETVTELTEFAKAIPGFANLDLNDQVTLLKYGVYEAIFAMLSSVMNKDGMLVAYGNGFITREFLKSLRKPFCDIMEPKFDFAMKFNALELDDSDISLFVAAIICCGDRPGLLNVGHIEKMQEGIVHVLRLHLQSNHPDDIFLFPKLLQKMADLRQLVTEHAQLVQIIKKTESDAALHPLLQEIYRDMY
# Chain of Peroxisome proliferator-activated receptor delta (Homo sapiens) (Q03181 whole entry, looked up): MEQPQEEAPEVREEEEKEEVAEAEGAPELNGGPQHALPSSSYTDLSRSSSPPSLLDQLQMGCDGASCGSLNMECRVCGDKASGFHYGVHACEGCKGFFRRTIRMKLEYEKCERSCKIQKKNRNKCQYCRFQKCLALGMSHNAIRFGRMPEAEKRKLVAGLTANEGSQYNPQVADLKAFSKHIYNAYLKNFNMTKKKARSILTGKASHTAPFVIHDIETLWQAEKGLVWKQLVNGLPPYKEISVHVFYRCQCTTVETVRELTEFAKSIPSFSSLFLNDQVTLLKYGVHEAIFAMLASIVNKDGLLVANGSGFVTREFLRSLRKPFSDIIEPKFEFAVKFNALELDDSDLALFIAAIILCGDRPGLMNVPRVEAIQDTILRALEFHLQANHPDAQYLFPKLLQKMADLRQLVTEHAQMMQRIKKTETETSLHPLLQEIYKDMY
# Chain of Nuclear receptor ROR-gamma (Homo sapiens) (P51449 whole entry, looked up): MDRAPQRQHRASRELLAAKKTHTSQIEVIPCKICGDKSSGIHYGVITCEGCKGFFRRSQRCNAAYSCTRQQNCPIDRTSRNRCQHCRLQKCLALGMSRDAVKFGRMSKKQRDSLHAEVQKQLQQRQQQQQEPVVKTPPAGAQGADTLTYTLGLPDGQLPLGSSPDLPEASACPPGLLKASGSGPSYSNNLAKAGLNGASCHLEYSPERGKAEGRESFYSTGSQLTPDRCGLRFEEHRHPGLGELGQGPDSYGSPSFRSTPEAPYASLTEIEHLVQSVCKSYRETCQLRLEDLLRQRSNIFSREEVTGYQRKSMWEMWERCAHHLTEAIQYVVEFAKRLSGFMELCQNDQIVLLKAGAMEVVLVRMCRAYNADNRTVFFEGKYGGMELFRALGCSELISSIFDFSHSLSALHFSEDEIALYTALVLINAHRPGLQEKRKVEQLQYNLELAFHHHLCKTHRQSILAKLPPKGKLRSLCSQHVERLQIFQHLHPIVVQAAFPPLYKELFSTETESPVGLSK
# Chain of Voltage-gated inwardly rectifying potassium channel KCNH2 (Homo sapiens) (Q12809 whole entry, looked up): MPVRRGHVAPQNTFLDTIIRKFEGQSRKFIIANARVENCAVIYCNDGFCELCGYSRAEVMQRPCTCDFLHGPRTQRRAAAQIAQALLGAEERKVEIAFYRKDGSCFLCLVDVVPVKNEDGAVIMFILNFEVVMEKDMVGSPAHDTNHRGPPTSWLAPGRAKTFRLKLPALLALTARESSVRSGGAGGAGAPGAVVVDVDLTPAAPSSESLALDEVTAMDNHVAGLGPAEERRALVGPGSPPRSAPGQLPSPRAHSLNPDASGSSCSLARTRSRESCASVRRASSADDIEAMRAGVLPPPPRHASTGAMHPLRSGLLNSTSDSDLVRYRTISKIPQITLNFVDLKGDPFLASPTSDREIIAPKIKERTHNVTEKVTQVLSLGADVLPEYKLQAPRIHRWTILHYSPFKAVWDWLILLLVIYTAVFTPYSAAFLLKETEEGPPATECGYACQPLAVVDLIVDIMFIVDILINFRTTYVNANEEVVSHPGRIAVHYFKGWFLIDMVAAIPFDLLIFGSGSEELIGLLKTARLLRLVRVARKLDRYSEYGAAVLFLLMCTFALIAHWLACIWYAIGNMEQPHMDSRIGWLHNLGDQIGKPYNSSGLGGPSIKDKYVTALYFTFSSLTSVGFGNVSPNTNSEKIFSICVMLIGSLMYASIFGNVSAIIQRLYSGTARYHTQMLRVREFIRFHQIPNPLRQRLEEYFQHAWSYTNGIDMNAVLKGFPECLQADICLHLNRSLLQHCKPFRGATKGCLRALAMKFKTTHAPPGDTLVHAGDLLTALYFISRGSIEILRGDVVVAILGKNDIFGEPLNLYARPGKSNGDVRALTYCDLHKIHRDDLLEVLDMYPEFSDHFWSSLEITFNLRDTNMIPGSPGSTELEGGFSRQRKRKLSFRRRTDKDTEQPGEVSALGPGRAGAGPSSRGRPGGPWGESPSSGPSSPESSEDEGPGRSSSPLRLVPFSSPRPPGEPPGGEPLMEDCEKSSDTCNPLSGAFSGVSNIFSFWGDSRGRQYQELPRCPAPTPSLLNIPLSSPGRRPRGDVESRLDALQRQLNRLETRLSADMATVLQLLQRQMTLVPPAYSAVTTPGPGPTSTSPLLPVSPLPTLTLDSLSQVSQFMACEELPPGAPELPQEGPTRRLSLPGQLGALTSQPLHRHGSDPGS
# Chain of Glutathione peroxidase 1 (Homo sapiens) (P07203 whole entry, looked up): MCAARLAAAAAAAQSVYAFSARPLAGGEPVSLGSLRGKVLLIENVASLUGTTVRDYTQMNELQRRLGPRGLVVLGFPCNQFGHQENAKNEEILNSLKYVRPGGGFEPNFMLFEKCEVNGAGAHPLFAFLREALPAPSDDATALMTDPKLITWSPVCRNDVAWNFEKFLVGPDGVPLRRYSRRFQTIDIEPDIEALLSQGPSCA
smiles,measurement,setting,value
CO[C@H]1/C=C/O[C@@]2(C)Oc3c(C)c(O)c4c(O)c(c(/C=N/N5CCN(C)CC5)c(O)c4c3C2=O)NC(=O)/C(C)=C\C=C\[C@H](C)[C@H](O)[C@@H](C)[C@@H](O)[C@@H](C)[C@H](OC(C)=O)[C@@H]1C,outcome,[1],inactive
same,outcome,[2],inactive
same,max response,[3],91.2%
same,outcome,[4],inactive
same,outcome,[5],inactive
same,outcome,[6],inactive
same,outcome,[7],inactive
same,max response,[8],12.2% and 0.217%
same,max response,[9],-24.8% (inactive) and 0.888% (inactive)
same,activity change % (negative = inhibition),[10],4.86% (inactive) and -12.3% (inactive)
same,outcome,[11],inactive
same,Potency,[12],54.5 µM (active)
same,activation,[13],-10.4% (inactive) and -9.54% (inactive)
same,activation,[14],-0.981% (inactive) and -2.03% (inactive)
same,activation,[15],0.185% (inactive) and -0.0706% (inactive)
same,max response,[16],-9.67% (inactive) and -6.67% (inactive)
same,outcome,[17],inactive
same,outcome,[18],inactive
same,outcome,[19],inactive
same,max response,[20],-3.19% (inactive) and -26% (inactive)
same,max response,[21],-14.9% (inactive) and -19.1% (inactive)
same,outcome,[22],inactive
same,Potency,[23],16.6 µM (active)
same,Potency,[24],inactive
same,Z-AUC,[25],1.24 (inactive)
same,Z-AUC,[25]; measured here: PEO1 parental Z-AUC,1.13
same,Z-AUC,[25]; measured here: PEO4 Z-AUC,1.29
